HttQ103 aggreg: mutant huntingtin aggregation inhibition; PC12 HttQ103-GFP aggregates, Acumen cytometry, 40 h; Potency, µM (top dose mostly 46.1 µM), for the others: at the top dose activity change, negative = inhibition, most hits filed as inhibitors; 1.1% of 220,000 active; further: on the % scale 0 is the no-effect control and ±100 the full control effect; nearly all actives have a fitted effect of over 60% in size
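Huntingtin Q103 exon 1–GFP aggregates in induced PC12 cells (100 nM tebufenozide) were quantified by cytometry from lysates, with compounds dosed in titration.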
HTT cytoprotect: protects HTT-Q103 PC12 cells, measured by ATP; PC12 HTT-Q103 induced, cytoprotection, ATP luminescence, 40 h; Potency, µM (top dose mostly 56.4 µM), inactives show cytoprotection (ATP increase), most hits filed as activators; 0.14% of 230,000 active; AID 1471; further: % of control where 0% means no effect; nearly all actives have a fitted effect of over 45% in size
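Huntington model: PC12 line, ecdysone-inducible HTTQ103 exon1–GFP, tebufenozide 100 nM. Test articles in a dose series. Endpoint luminescence from cellular ATP.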
Lamin A splicing: LMNA splicing modulation. HeLa LMNA splicing GFP/RFP minigene ratio, 48 h. Potency, µM (titrated, usually from 46.1 µM), inactives show at the highest dose ratio change, negative = inhibition, most hits filed as inhibitors. 0.01% of 200,000 active; active means well fitted inhibition curve with a large enough effect in the signal ratio, with a control signal flat, not every such curve was filed as active; inconclusive means small, poorly fitted or top-dose-only effect, or effect the other way, or a change in a side signal; the % refers to the signal ratio; further: on the % scale 0 is the no-effect control and ±100 the full control effect
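S3 HeLa stable clones carrying a lamin A-EGFP splicing minigene plus DsRed2 were seeded at 600 cells/well in Opti-MEM with 2% FBS, pin-dosed and incubated 48 h at 37°C. Acumen cytometry (488 nm) gave the GFP/RFP total-intensity ratio.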
ALDH1A1 block: inhibitors of human aldehyde dehydrogenase 1A1 | P00352 | Purified ALDH1A1, NADH fluorescence, propionaldehyde substrate | Potency, µM (doses to about 75.3 µM), for the others: at the highest dose activity, negative = inhibition, actives largely listed as inhibitors | 7.3% of 220,000 active; active means well fitted inhibition curve with a large enough effect, not every such curve was filed as active; inconclusive means small, poorly fitted or top-dose-only effect, or another doubt; inactive means no such curve, though single readings can be large or run the other way;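 further: plate controls were no enzyme wells and a reference inhibitor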
Target sequence (P00352 whole entry, looked up): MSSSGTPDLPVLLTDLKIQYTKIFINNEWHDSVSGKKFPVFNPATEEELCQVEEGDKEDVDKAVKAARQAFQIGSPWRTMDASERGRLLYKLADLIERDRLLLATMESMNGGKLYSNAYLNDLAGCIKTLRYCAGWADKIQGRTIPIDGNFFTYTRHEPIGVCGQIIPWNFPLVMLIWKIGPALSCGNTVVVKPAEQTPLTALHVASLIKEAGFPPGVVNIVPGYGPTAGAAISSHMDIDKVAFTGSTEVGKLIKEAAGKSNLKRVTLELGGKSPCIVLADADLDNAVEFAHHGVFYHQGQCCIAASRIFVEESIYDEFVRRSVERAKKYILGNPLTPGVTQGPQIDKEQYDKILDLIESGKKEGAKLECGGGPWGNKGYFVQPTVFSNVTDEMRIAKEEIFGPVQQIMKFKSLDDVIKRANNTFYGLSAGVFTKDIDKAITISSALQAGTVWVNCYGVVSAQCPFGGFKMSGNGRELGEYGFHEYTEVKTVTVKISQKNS
HPGD block: blocks human HPGD enzyme activity. AID 894. P15428. purified HPGD, NADH fluorescence kinetic, PGE2 substrate. 4.3% of 150,000 active. Potency, µM, inactives show at the highest dose activity change, negative = inhibition, usual class: inhibitors; active means well fitted inhibition curve with a large enough effect, not every such curve was filed as active; inconclusive means small, poorly fitted or top-dose-only effect, or another doubt; inactive means no such curve, though single readings can be large or run the other way; further: on the % scale 0 is the no-effect control and ±100 the full control effect
Target sequence (P15428 whole entry, looked up): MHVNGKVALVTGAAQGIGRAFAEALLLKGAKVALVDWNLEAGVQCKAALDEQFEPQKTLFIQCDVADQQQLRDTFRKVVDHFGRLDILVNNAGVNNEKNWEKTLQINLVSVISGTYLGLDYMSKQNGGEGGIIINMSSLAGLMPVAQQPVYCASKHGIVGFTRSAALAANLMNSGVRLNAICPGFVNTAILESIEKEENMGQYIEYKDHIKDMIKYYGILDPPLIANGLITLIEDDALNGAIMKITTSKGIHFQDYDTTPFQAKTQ
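NADH formation kinetics: reaction with 30 uM PGE2 and 1 mM NAD+ (final), 20 nM enzyme, Tris-HCl pH 8 with Tween 20, after 15 min compound preincubation at room temperature. Fluorescence change, last versus first of five reads.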
Starred values were filed as active, the others as inactive; ? = inconclusive; nt = not tested or not shown; [ ] = remark or other dose. Only some compounds are listed: those with a hit (about 8.8% of all), similar ones and a draw of the others. Unless noted, the call rests on the fitted dose curve; in most records, active means well fitted curve in the direction sought with a large enough effect; inconclusive means small, poorly fitted or top-dose-only effect, or another doubt; inactive means no such curve, though single readings can be large; an effect the other way counts as inactive or inconclusive. Potency means the concentration at half of the fitted maximal effect.

SMILES	HttQ103 aggreg	HTT cytoprotect	Lamin A splicing	ALDH1A1 block	HPGD block
O=C1C=C(NCc2ccncc2)CC(c2ccccc2)C1 (stereo not given)	10.8%	4.2%	-6.1%	-10.9%	-4.4%
S=C(NCCN1CCOCC1)Nc1ccc(Nc2ccccc2)cc1	11.4%	-22.7%	nt	-0.8%	nt
COC(=O)c1sc2nc3c(cc2c1N)C(=O)CC(C)(C)C3	15.4%[9.22 µM]	-8.7%[10 µM]	3.7%	0.891µM*	-1.3%
COc1ccc(CCNC(=O)CCN2C(=O)c3cccc4cccc(c34)C2=O)cc1OC	6.6%	nt	-9.7%[46 µM]	5.0%	nt
Cc1cc(O)ccc1N/C=C/c1onc(C)c1[N+](=O)[O-]	?	-42.2%	nt	11.9%	nt
CC(NC(=O)OCc1ccccc1)C(=O)N1CC(O)CC1C(=O)O (stereo not given)	nt	0.1µM*	?	3.4%	-0.9%
C=CCn1c(SCC(=O)O)nc2sc(CC)cc2c1=O	-9.5%[9.22 µM]	-12.0%[10 µM]	nt	?	nt
CCN1C(=O)C2C(C1=O)N1C(c3ccccc3)C3C(=O)N(CC)C(=O)C3N1C2c1ccccc1 (stereo not given)	5.4%	0.4%	-9.1%	-6.1%	-5.3%
Cc1ccccc1-n1cnnc1SCC(=O)Nc1cccnc1Cl	-6.9%	-0.1%	nt	?	nt
COc1ccc(NC(=O)C(=O)N/N=C/c2cc(C)n(-c3cccc(Cl)c3Cl)c2C)c(OC)c1	-8.1%	-3.2%	-14.6%	31.6µM*	?
CN(C)C1CCN(C(=O)c2ccc(-n3c(=O)c(=O)[nH]c4ccccc43)cc2)C1 (stereo not given)	nt	nt	nt	9.2%	-6.6%
O=S(=O)(c1cccc(F)c1)N1CCC(CO)(Cc2cccc(F)c2)CC1	25.3%[9.22 µM]	25.8%[10 µM]	?	-8.0%	nt
CC1C(C#N)=C(N)OC2=C1C(=O)CC(C)(C)C2 (stereo not given)	1.2%	-6.5%	0.4%	-6.5%	?
CC(C)COP(=O)(c1ccc(N(C)C)cc1)C(O)c1ccncc1 (stereo not given)	8.2%	-20.5%[0.074 µM]	8.2%	12.6µM*	28.2µM*
CC(=O)c1ccc(C(=O)N2CCCC(CCC(=O)N(C)CCc3ccccn3)C2)s1 (stereo not given)	33.8%[9.22 µM]	36.4%[10 µM]	2.7%[46 µM]	?	nt
Cc1ccc2c(C)c(C(=O)N3CCC(c4nc5ccccc5s4)CC3)oc2c1C	nt	nt	-2.4%[46 µM]	nt	nt
Cc1cc(C)n(-c2nc(Nc3ccccc3C)nc(-n3nc(C)cc3C)n2)n1	-24.0%	-16.2%	-0.5%	1.8%	-7.7%
COc1ccc2c(Cl)c(C(=O)N/N=C3\CCCC(=O)C3)sc2c1	-7.0%	-47.7%	nt	4.47µM*	nt
O=C1C=C(NCc2ccc(Cl)cc2)CC(c2ccco2)C1 (stereo not given)	-2.5%	1.9%	-8.7%	-7.5%	-16.7%
O=C(CN1CCN(S(=O)(=O)c2ccc(Br)cc2)CC1)Nc1ccc2c(c1)OCCO2	15.5%	-12.7%	-9.4%	25.1µM*	-10.0%
Cc1ccc(C(=O)c2c[nH]c(C(=O)NCc3cccnc3)c2)cc1	?	-4.3%[10 µM]	?	?	25.1µM*
CCCc1ccc(C#N)c(SC2CC(=O)N(c3ccc(OC)cc3)C2=O)n1 (stereo not given)	8.9%[9.22 µM]	23.7%[10 µM]	?	?	nt
CCn1c(SCC(=O)Nc2ccc3c(c2)OCCO3)nnc1-c1ccco1	-18.4%	1.5%	-4.3%	?	-3.0%
Cc1cccc(CNc2ncnc3ccc(-c4cccc(NS(C)(=O)=O)c4)cc23)c1	nt	-56.7%	?	?	?
COc1cc(/C=C2/NC(=O)N(Cc3ccccc3F)C2=O)cc(OC)c1O	9.9%	-42.2%	nt	10µM*	nt
SMILES	HttQ103 aggreg	HTT cytoprotect	Lamin A splicing	ALDH1A1 block	HPGD block
Cc1ccc(/C=N/n2c(-c3ccco3)n[nH]c2=S)s1	5.9%	3.5%[10 µM]	-12.3%	11.2µM*	12.6µM*
COC1=CC(=O)C[C@@H](C)[C@@]12Oc1c(Cl)c(OC)cc(OC)c1C2=O	nt	-17.6%	nt	nt	nt
CCS(=O)(=O)c1cc([N+](=O)[O-])c(Sc2ccccc2NC(C)=O)s1	35.3%[9.22 µM]	-18.1%[10 µM]	nt	nt	nt
Cc1cc(C)c(S(=O)(=O)c2ccccc2C)c(OCC(C)(C)C)n1	-27.8%	-9.1%	15.5%	12.6µM*	-14.0%
Nc1c(C(=O)Nc2ccccc2)c2nc3ccccc3nc2n1-c1ccc(O)cc1	4.1%[9.22 µM]	-4.7%[10 µM]	nt	nt	nt
COc1cc(OC)cc(C(=O)N[C@H](C(=O)OCC(=O)Nc2sccc2C#N)C(C)C)c1	5.6%	-1.1%[10 µM]	-24.6%[46 µM]	28.2µM*	nt
Cc1ccc(S(=O)(=O)NCCCCCC(=O)Nc2ccccc2C)cc1	-8.3%	nt	-12.4%	3.98µM*	-1.5%
O=C(C[n+]1ccccc1)Nc1c(Cl)cc(Cl)cc1Cl	8.2%[9.22 µM]	25.4%[10 µM]	nt	7.94µM*	nt
CC(=O)c1cc(C#N)c(SCC(=O)OC(C)C)nc1C	-3.1%	13.4%[10 µM]	-7.0%	?	-19.8%
CCC(=O)[C@]12O[C@@]3(C4C(=O)OCCC41)N(Cc1ccccc1)C(C)=C(C(=O)OC)C(c1ccccc1)N3C2=O (stereo not given in full)	nt	-6.8%[10 µM]	nt	-5.4%[13.5 µM]	nt
CCN1C(=O)C(Cc2nc3ccccc3c(=O)n2C)c2ccccc21 (stereo not given)	4.5%	-0.2%	8.2%	?	-4.5%
Cc1ccc(SCc2[nH]nc3c2C2(C(=O)Nc4ccc(F)cc42)C(C#N)=C(N)O3)cc1 (stereo not given)	33.0%	2.9%	?	2.24µM*	1.5%
O=C(Cc1cccc2ccccc12)Nc1nnc(-c2cccc([N+](=O)[O-])c2)s1	-24.5%	nt	-0.7%	7.1%	-10.5%
O=C(COC(=O)COc1ccccc1F)Nc1ccc(Cl)cn1	-20.4%[9.22 µM]	-2.5%[10 µM]	nt	nt	nt
COC(=O)c1cc(CSc2nnc(-c3ccccc3)c(-c3ccccc3)n2)oc1C	4.3%	-8.5%	?	15.8µM*	?
CCCCNC(=O)CNC(=S)N(Cc1ccccc1)Cc1cccs1	-21.0%	-1.5%	nt	?	nt
O=S(=O)(Nc1cccnc1)c1cccs1	4.1%	-3.2%[10 µM]	6.3%	-11.9%	-15.8%
Cn1cccc1C(=O)OCC(=O)N1c2ccccc2NC(=O)C1(C)C	7.4%	5.1%[10 µM]	3.5%[46 µM]	-1.5%	nt
COc1cccc(-n2nnnc2SCC(=O)N2CCCc3ccccc32)c1	7.4%[9.22 µM]	-9.2%	-3.7%	5.62µM*	-12.8%
COc1ccc(N(CC(=O)NCCC2=CCCCC2)S(=O)(=O)c2c(C)[nH]c(=O)[nH]c2=O)cc1	19.8%[9.22 µM]	-6.8%[10 µM]	nt	nt	nt
CCCNC(=O)c1c(N)n(-c2cc(OC)cc(OC)c2)c2nc3ccccc3nc12	17.8µM*	-21.1%[0.074 µM]	-9.4%	?	?
O=C(Nc1ccc(Cl)cc1)[C@@H]1[C@@H]2C(=O)N(c3ccc(Cl)cc3Cl)C(=O)[C@@H]2[C@H]2C=CC=NN21	21.4%	-1.6%	-9.7%	22.4µM*	28.2µM*
O=C(CSc1cccc[n+]1[O-])Nc1ccccc1Oc1ccccc1	-6.1%	-18.0%	nt	14.1µM*	nt
CCCn1c(SCC(=O)N2c3ccccc3CCc3ccccc32)nc2c1c(=O)n(C)c(=O)n2C	14.3%	-10.6%	-8.2%	11.2µM*	-12.9%
Cc1cc(C)cc(NC(=O)CSc2nc(=O)[nH]c3c2CCC3)c1	nt	nt	13.6%[46 µM]	nt	nt
O=C(O)/C=C/C(=O)Nc1ccc(Oc2ccc(NC(=O)/C=C/C(=O)O)cc2)cc1	5.2%	4.2%[10 µM]	0.1%	?	-8.5%
